Read-out in assay [1]: Intercellular Adhesion Molecule 1 (ICAM1), ICAM1 (gene 3383)
As to the kind of experiment: BSK_hDFCGF_ICAM1: BioMAP Diversity Plus: hDFCGF Assay for Intercellular Adhesion Molecule 1 (ICAM1) Biomarker Activity (AID 2284287). As to conditions: primary human foreskin fibroblasts. In short, it runs like this:
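ICAM-1 ELISA readout 24 h after dosing, DMSO as baseline, in human dermal foreskin fibroblast cultures. Cytotoxicity checked in parallel wells by SRB staining (0.1% SRB, 10% TCA fixation, 560 nm).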

Read-out in assay [2]: TIMP metallopeptidase inhibitor 2 (TIMP2), TIMP2 (gene 7077)
As to the kind of experiment: BSK_hDFCGF_TIMP2: BioMAP Diversity Plus: hDFCGF Assay for TIMP metallopeptidase inhibitor 2 (TIMP2) Biomarker Activity (AID 2284289). As to conditions: primary human foreskin fibroblasts. Put shortly: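 Primary human foreskin fibroblasts in the hDFCGF system, dosed for 24 h; TIMP-2 level measured by ELISA, fitted in the positive direction against DMSO; cytotoxicity checked in parallel by sulforhodamine B total protein staining.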

Read-out in assay [3]: Thrombomodulin, THBD (gene 7056)
As to the kind of experiment: BSK_LPS_Thrombomodulin: BioMAP Diversity Plus: LPS Assay for Thrombomodulin Biomarker Activity (AID 2284296). As to conditions: primary human HUVEC with PBMC. In short, it runs like this:
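Thrombomodulin on the surface of LPS-activated endothelial/PBMC co-cultures was quantified by ELISA at 24 hours post-dosing, with DMSO as baseline. Parallel SRB total-protein staining flagged overt cytotoxicity.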

Read-out in the next assay: CD69, CD69 (gene 969)
Nature of the assay: BSK_LPS_CD69: BioMAP Diversity Plus: LPS Assay for CD69 Biomarker Activity (AID 2284303). The conditions noted are these: primary human HUVEC with PBMC. Put shortly:
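CD69 surface levels were read by ELISA after 24 h chemical treatment of an LPS-stimulated HUVEC plus PBMC co-culture; positive-direction fit against DMSO vehicle.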

Read-out in a further assay: CD40, CD40 (gene 958)
Nature of the assay: BSK_IMphg_CD40: BioMAP Diversity Plus: IMphg Assay for CD40 Biomarker Activity (AID 2284288). The conditions noted are these: primary human endothelial cells with macrophages. In short, it runs like this:
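ELISA read-out of cell-surface CD40 at 24 h in human venular endothelial cell/macrophage co-cultures. Activity fitted in the positive direction against DMSO; parallel SRB staining (560 nm) gauges overt cytotoxicity.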

Read-out in assay [4]: Interleukin-1 alpha (IL1a), IL1A (gene 3552)
Nature of the assay: BSK_IMphg_IL1a: BioMAP Diversity Plus: IMphg Assay for Interleukin-1 alpha (IL1a) Biomarker Activity (AID 2284290). The conditions noted are these: primary human endothelial cells with macrophages. Put shortly: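 IL-1α is quantified by ELISA at 24 h in the endothelial/macrophage IMphg co-culture, with gain of signal fitted relative to DMSO. Parallel SRB total-protein staining flags overt toxicity.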

Read-out in assay [5]: E-selectin (Homo sapiens) (UniProt P16581)
As to the kind of experiment: BSK_IMphg_ESelectin: BioMAP Diversity Plus: IMphg Assay for Eselectin Biomarker Activity (AID 2284291). The conditions noted are these: primary human endothelial cells with macrophages. In short, it runs like this:
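Analysed against DMSO baseline in the positive fitting direction, this endpoint is an ELISA read of E-selectin. It comes from human venular endothelial cells co-cultured with macrophages, sampled 24 h post-dose.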

The nature of assay [6]: BSK_IMphg_SRB: Viability Assessment in the BioMAP Diversity Plus: IMphg Assay (AID 2284292).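 Further: measured one day after compound addition.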 The conditions noted are these: primary human endothelial cells with macrophages. Put shortly:
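SRB viability endpoint: cultures of human endothelial cells plus macrophages fixed with 10% TCA, stained with 0.1% SRB, read at 560 nm 24 h post-dosing. Only gain-of-signal fitted, relative to DMSO.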

Read-out in assay [7]: Macrophage colony-stimulating factor (MCSF), CSF1 (gene 1435)
As to the kind of experiment: BSK_IMphg_MCSF: BioMAP Diversity Plus: IMphg Assay for Macrophage colony-stimulating factor (MCSF) Biomarker Activity (AID 2284293). The conditions noted are these: primary human endothelial cells with macrophages. Put shortly: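 M-CSF was measured by ELISA in human venular endothelial cell/macrophage co-cultures dosed for 24 hours. Sulforhodamine B staining of parallel cultures assessed cytotoxicity; data fitted against DMSO baseline.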

Assay [8] in a line: BSK_IMphg_SRB.Mphg: Macrophage Viability Assessment in the BioMAP Diversity Plus: IMphg Assay (AID 2284295). As to conditions: primary human endothelial cells with macrophages. Put shortly: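 Cytotoxicity read-out: parallel cultures fixed with 10% TCA, stained with 0.1% sulforhodamine B, read at 560 nm. System combines venular endothelium and macrophages; sampled 24 h post-dosing, fitted positively relative to DMSO control.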

A short description of assay [9]: IUF_NPC2c_oligodendrocyte_migration_120hr: Leibniz Research Institute for Environmental Medicine (IUF) 120-hour Neural Progenitor Cell Migration Assay for Oligodendrocyte Migration (NPC2c) (AID 2284297).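 Further: O4-positive oligodendrocyte migration distance divided by radial glia migration distance.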 Put shortly: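 Using fetal brain neural progenitor spheres differentiating in N2 medium at 37C, compounds were present for 120 h. Oligodendrocyte migration distance, normalized to radial glia migration, was measured from imaged O4 staining.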

Assay [10] in a line: IUF_NPC2a_radial_glia_migration_120hr: Leibniz Research Institute for Environmental Medicine (IUF) 120-hour Neural Progenitor Cell Migration Assay for Radial Glia Migration (NPC2a) (AID 2284298). Put shortly:
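Exposure of 0.3 mm primary hNPC spheres runs day 0 to 120 h with a half-volume medium change at day 3. Fixed cells get Hoechst staining; high-content analysis of nuclear positions yields radial glia migration distance per well, compared against DMSO controls.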

Assay [11] in a line: IUF_NPC2a_radial_glia_migration_72hr: Leibniz Research Institute for Environmental Medicine (IUF) 72-hour Neural Progenitor Cell Migration Assay for Radial Glia Migration (NPC2a) (AID 2284299). Put shortly:
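Spheres of human primary neural progenitors migrate on poly-D-lysine/laminin under compound exposure at 37C, 5% CO2. The 72 h radial glia migration distance comes from brightfield images, measured manually.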

Assay [12] in a line: IUF_NPC2b_neuronal_migration_120hr: Leibniz Research Institute for Environmental Medicine (IUF) 120-hour Neural Progenitor Cell Migration Assay for Neuron Migration (NPC2b) (AID 2284300). Put shortly: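 Fetal human NPC spheres migrate on PDL/laminin during 120 h compound treatment; neuronal migration distance, glia-normalized, scored versus DMSO control.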
Assay [13] in a line: IUF_NPC3_neuronal_differentiation_120hr: Leibniz Research Institute for Environmental Medicine (IUF) 120-hour Neuronal Differentiation Assay (NPC3) (AID 2284301). In short, it runs like this:
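hNPC spheres, PDL/laminin, DMEM/F12 3:1 + 1% N2, 37C, 5% CO2; 7 concentrations + solvent control, 5 d exposure, half-change day 3. Fix 120 h; TUBB3/Hoechst ICC, CNN neuron calling; % neurons vs nuclei, DMSO-normalized.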

The nature of assay [14]: IUF_NPC4_neurite_length_120hr: Leibniz Research Institute for Environmental Medicine (IUF) 120-hour Neuronal Morphology Assay for Neurite Length (NPC4) (AID 2284302). Put shortly: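 hNPC spheres (0.3 mm, fetal brain GW 16-19) on PDL/laminin, DMEM:F12 3:1 + 1% N2, 37C 5% CO2; 7 concs + solvent control, day 0-5, half medium change d3; fix 120 h, TUBB3 ICC, mean neurite length um vs DMSO.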

The nature of assay [15]: IUF_NPC5_oligodendrocyte_differentiation_120hr: Leibniz Research Institute for Environmental Medicine (IUF) 120-hour Oligodendrocyte Differentiation Assay (NPC5) (AID 2284304; active means hit-call score of the fitted dose curve at least 0.9, where 1 is the maximum;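 further: primary human fetal neural progenitor spheres plated to migrate and differentiate; share of O4-positive cells among Hoechst nuclei found by CNN image analysis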). In short, it runs like this:
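After plating on poly-D-lysine/laminin, fetal-derived hNPC spheres differentiated for 120 h at 37C in compound-containing N2 medium, refreshed by half on day 3. O4 immunostaining over Hoechst nuclei in the migration zone gave oligodendrocyte percentage relative to DMSO.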

The nature of assay [16]: IUF_NPC4_neurite_area_120hr: Leibniz Research Institute for Environmental Medicine (IUF) 120-hour Neuronal Morphology Assay for Neurite Area (NPC4) (AID 2284305; active means hit-call score of the fitted dose curve at least 0.9, where 1 is the maximum). In short, it runs like this:
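hNPC spheres on PDL/laminin, N2 medium, 37C/5% CO2; dosed day 0, half-medium refresh day 3; fixed 120 h; TUBB3/Hoechst ICC, high-content imaging; neurite area = mean pixels per neuron (nuclei excluded); DMSO baseline, max 0.1%.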

The nature of assay [17]: IUF_NPC2-5_cytotoxicity_72hr: Cytotoxicity Assessment at 72 hours in the Leibniz Research Institute for Environmental Medicine (IUF) Neural Progenitor Cell Migration and Differentiation Assay for Cytotoxicity (NPC2-5) (AID 2284306; active means hit-call score of the fitted dose curve at least 0.9, where 1 is the maximum;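 further: LDH release into supernatant measured by resorufin fluorescence marking membrane damage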). In short, it runs like this: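 hNPC spheres (0.3 mm), PDL/laminin, DMEM/F12 3:1 + 1% N2; cpd from d0, 7 concs + SC, DMSO max 0.1%; half-medium refresh d3. Readout: supernatant LDH via resorufin fluorescence (RFU), 72 h; gain-of-signal fit.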

Assay [18] is described as follows: IUF_NPC2-5_cytotoxicity_120hr: Cytotoxicity Assessment at 120 hours in the Leibniz Research Institute for Environmental Medicine (IUF) Neural Progenitor Cell Migration and Differentiation Assay (NPC2-5) (AID 2284307; active means hit-call score of the fitted dose curve at least 0.9, where 1 is the maximum;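 further: LDH released into supernatant as membrane damage marker via resorufin fluorescence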). Put shortly: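 Membrane-integrity loss is quantified by LDH in supernatant after five days of exposure of migrating, differentiating human fetal NPC spheres; seven serially diluted concentrations are tested with DMSO kept at or below 0.1%.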

Results on 6 compounds are retold here after PubChem BioAssay (EPA / NIEHS).

Inconclusive results are not listed. A structure can be active in one record and inactive in another. Active and inactive are the calls of the source. How the source made its calls, unless noted: active means hit-call score of the fitted dose curve at least 0.9, where 1 is the maximum; inactive means score below 0.9.

E-selectin (Homo sapiens), sequence (P16581 whole entry, looked up): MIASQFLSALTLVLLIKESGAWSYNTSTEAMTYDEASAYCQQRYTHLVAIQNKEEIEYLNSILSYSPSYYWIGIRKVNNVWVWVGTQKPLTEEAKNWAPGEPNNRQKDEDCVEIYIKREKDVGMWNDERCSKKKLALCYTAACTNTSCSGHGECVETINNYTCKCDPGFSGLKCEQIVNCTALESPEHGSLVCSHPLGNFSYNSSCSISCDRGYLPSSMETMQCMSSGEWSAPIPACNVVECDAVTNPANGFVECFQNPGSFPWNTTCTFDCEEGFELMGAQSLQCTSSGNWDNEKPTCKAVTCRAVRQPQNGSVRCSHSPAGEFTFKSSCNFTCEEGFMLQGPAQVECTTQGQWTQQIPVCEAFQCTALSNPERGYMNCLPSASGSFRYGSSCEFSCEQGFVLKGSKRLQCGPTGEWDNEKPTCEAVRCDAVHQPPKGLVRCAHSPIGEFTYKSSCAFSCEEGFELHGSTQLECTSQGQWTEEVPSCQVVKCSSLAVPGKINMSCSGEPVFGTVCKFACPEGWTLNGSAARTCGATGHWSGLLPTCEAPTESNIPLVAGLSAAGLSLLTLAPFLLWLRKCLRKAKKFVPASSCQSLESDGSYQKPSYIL

Take `COP(=O)(CCC(=O)NCO)OC`: the outcome in assay [1] was “inactive”; in [2] it was “inactive”; in [3] it was “inactive”; in the assay with CD69, CD69 (gene 969) it was “inactive”. Further, the AC50 (commonly the midpoint of the concentration-response curve, whichever way the signal moves) with CD69, CD69 (gene 969) was 0.15 µM (active).
As to `CC(O)C(F)(F)C(F)(F)F` (stereo not drawn), the outcome was “inactive” in [1]; “inactive” in the assay with CD40, CD40 (gene 958); “inactive” in assay [2]; “inactive” in [4]; “inactive” in [5]; “inactive” in [6]. For the same compound, the outcome in assay [7] was “inactive”; in assay [8], “inactive”; in assay [3] it was “inactive”; with CD69, CD69 (gene 969) it was “inactive”. Besides, in the assay with CD40, CD40 (gene 958), the AC50 is 2.17 µM (active).
Take `CC(C)(C)c1ccccc1OP(=O)(Oc1ccccc1)Oc1ccccc1`: the compound was called inactive in assay [9], in [11], in assay [12], in [13], in [14] and in assay [16]. For the same compound, the call in assay [17] was inactive. For the same compound, the AC50 was 10 µM (active) in [10], 4.35 µM (active) in assay [15] and 1.98 µM (active) in [18].
As to `OCC(F)(F)OC(F)(F)C(F)(F)OC(F)(F)CO`, the outcome is “inactive” in [1]; “inactive” with CD40, CD40 (gene 958); “inactive” in assay [2]; “inactive” in [4]; “inactive” in assay [5]; “inactive” in assay [6]. In addition, the outcome in [7] was “inactive”; in [8], “inactive”; in assay [3], “inactive”; with CD69, CD69 (gene 969) it was “inactive”. For the same compound, in [4], the half-maximal activity concentration (AC50) is 0.334 µM (active).
With `FC(F)(F)C(F)(C(F)(F)F)C(F)(F)C(F)(F)CC1CO1` (stereo not drawn), the outcome was “inactive” in [1]; “inactive” in the assay with CD40, CD40 (gene 958); “inactive” in assay [2]; “inactive” in assay [4]; “inactive” in assay [5]; “inactive” in assay [6]. Besides, the outcome in assay [7] was “inactive”; in assay [8] it was “inactive”; in [3], “inactive”; with CD69, CD69 (gene 969), “inactive”. In [2], the AC50 was 0.319 µM (active).
For the compound `O=C(O)C(F)(F)OC(F)(F)C(F)(F)OC(F)(F)C(=O)O`, the outcome in assay [1] is “inactive”; with CD40, CD40 (gene 958), “inactive”; in assay [2], “inactive”; in assay [4], “inactive”; in [5], “inactive”; in assay [6], “inactive”. The outcome in assay [7] was “inactive”; in assay [8] it was “inactive”; in assay [3], “inactive”; with CD69, CD69 (gene 969) it was “inactive”.
